Three compounds from PubChem BioAssay (EPA / NIEHS) can be followed below.

Activity calls are given as the source filed them. Rule for the calls: active = hit-call score of the fitted dose curve at least 0.9, where 1 is the maximum; inactive = score below 0.9.

What all share (settings): mRNA level, 48 h; actives raise or lower the signal
Read-out in assay [1]: Nuclear factor NF-kappa-B p105 subunit (Homo sapiens) (UniProt P19838)
The experiment in a line: LTEA_HepaRG_NFKB1: Life Technologies and Expression Analysis (LTEA) Assay for Nuclear Factor Kappa B Subunit 1 (NFKB1) using HepaRG (AID 2283521).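 For outcome: TaqMan qRT-PCR transcript normalised to ACTB GAPDH and POLR2A housekeeping genes.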 The method, boiled down: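 Human HepaRG cells receive eight half-log concentrations, highest 100 uM, for 48 h. NFKB1 expression is then quantified by qRT-PCR and analysed for up- or down-regulation relative to 0.5% DMSO vehicle.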

Read-out in assay [2]: Protein phosphatase 2A (PPP2R4), PTPA (gene 5524)
The experiment in a line: LTEA_HepaRG_PPP2R4: Life Technologies and Expression Analysis (LTEA) Assay for Protein phosphatase 2A (PPP2R4) using HepaRG (AID 2283522). The gist of the method: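 Gene-expression endpoint in HepaRG hepatic cells: 48 h treatment across eight half-log concentrations up to 100 uM in 0.5% DMSO. PPP2R4 mRNA by qRT-PCR, normalized to three endogenous control genes.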

Read-out in assay [3]: Phosphatase and tensin (PTEN), PTEN (gene 5728)
The experiment in a line: LTEA_HepaRG_PTEN: Life Technologies and Expression Analysis (LTEA) Assay for Phosphatase and tensin (PTEN) using HepaRG (AID 2283523). The gist of the method:
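HepaRG cells, 48 h after plating, exposed in duplicate for 48 h in serum-free induction medium to 8 half-log concentrations up to 100 uM (0.5% DMSO). PTEN mRNA by qRT-PCR, normalized to ACTB, GAPDH, POLR2A; bidirectional fit versus DMSO.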

Read-out in assay [4]: solute carrier (SLC22A1), SLC22A1 (gene 6580)
In words: LTEA_HepaRG_SLC22A1: Life Technologies and Expression Analysis (LTEA) Assay for solute carrier (SLC22A1) using HepaRG (AID 2283524). The gist of the method: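 Differentiated human HepaRG cells in serum-free induction medium, exposed 48 h in duplicate to 8-point half-log series from 100 µM top in 0.5% DMSO. SLC22A1 mRNA by TaqMan qRT-PCR normalized to ACTB, GAPDH, POLR2A; bidirectional fit versus DMSO.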

Read-out in assay [5]: Pyruvate Dehydrogenase Kinase 4 (PDK4), PDK4 (gene 5166)
In words: LTEA_HepaRG_PDK4: Life Technologies and Expression Analysis (LTEA) Assay for Pyruvate Dehydrogenase Kinase 4 (PDK4) using HepaRG (AID 2283525). The method, boiled down: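 HepaRG cells plated 48 h, then switched to serum-free induction medium and exposed in duplicate for 48 h to 8 half-log concentrations from 100 uM in 0.5% DMSO. PDK4 mRNA measured by qRT-PCR, normalized to ACTB, GAPDH and POLR2A; bidirectional fit versus DMSO.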

Read-out in assay [6]: NAD(P)H dehydrogenase [quinone] 1 (NQO1), NQO1 (gene 1728)
The experiment in a line: LTEA_HepaRG_NQO1: Life Technologies and Expression Analysis (LTEA) Assay for NAD(P)H dehydrogenase [quinone] 1 (NQO1) using HepaRG (AID 2283526). The gist of the method:
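Human HepaRG hepatic cells received chemicals for 48 h in serum-free induction medium with 0.5% DMSO, up to 100 uM. Expression was assessed by TaqMan qRT-PCR against housekeeping controls and fitted bidirectionally against DMSO.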

Read-out in assay [7]: Nuclear factor erythroid 2-related factor 2 (Homo sapiens) (UniProt Q16236)
In words: LTEA_HepaRG_NFE2L2: Life Technologies and Expression Analysis (LTEA) Assay for Nuclear factor erythroid 2-related factor 2 (NFE2L2) Transcription Factor using HepaRG (AID 2283527).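 For outcome: TaqMan qRT-PCR transcript level normalised to ACTB GAPDH and POLR2A housekeeping genes.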 The method, boiled down: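 Differentiated human HepaRG cells, serum-free induction medium, exposed 48 h in duplicate to eight half-log concentrations up to 100 uM in 0.5% DMSO. NFE2L2 mRNA by Fluidigm TaqMan qRT-PCR, normalised to ACTB, GAPDH, POLR2A; bidirectional change versus DMSO.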

Read-out in assay [8]: succinate dehydrogenase complex iron sulfur subunit B (SDHB), SDHB (gene 6390)
The experiment in a line: LTEA_HepaRG_SDHB: Life Technologies and Expression Analysis (LTEA) Assay for succinate dehydrogenase complex iron sulfur subunit B (SDHB) using HepaRG (AID 2283528). The method, boiled down:
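A human HepaRG culture in serum-free induction medium received test chemicals for 48 h over an eight-point range capped at 100 uM. SDHB expression change was quantified by qRT-PCR.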

Read-out in assay [9]: Signal transducer and activator of transcription 3 (Homo sapiens) (UniProt P40763)
The experiment in a line: LTEA_HepaRG_STAT3: Life Technologies and Expression Analysis (LTEA) Assay for Signal transducer and activator of transcription (STAT3) using HepaRG (AID 2283529). The gist of the method:
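Differentiated HepaRG cells, serum-free induction medium, dosed 48 h in duplicate, 8 half-log concentrations from 100 uM in 0.5% DMSO. STAT3 mRNA by qRT-PCR, normalised to ACTB, GAPDH, POLR2A; bidirectional fit versus DMSO.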

Read-out in assay [10]: solute carrier (SLCO1B1), SLCO1B1 (gene 10599)
In words: LTEA_HepaRG_SLCO1B1: Life Technologies and Expression Analysis (LTEA) Assay for solute carrier (SLCO1B1) using HepaRG (AID 2283530). The gist of the method: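 Gain or loss of SLCO1B1 mRNA is fitted against the 0.5% DMSO vehicle in human HepaRG liver cells treated 48 h at up to 100 uM in half-log steps. Expression comes from qRT-PCR normalized to endogenous controls.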

Read-out in assay [11]: sulfotransferase 2A1 (SULT2A1), SULT2A1 (gene 6822)
The experiment in a line: LTEA_HepaRG_SULT2A1: Life Technologies and Expression Analysis (LTEA) Assay for sulfotransferase 2A1 (SULT2A1) using HepaRG (AID 2283531). The gist of the method:
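Cells were plated and cultured 48 h, switched to serum-free induction medium, then dosed in duplicate for 48 h (8 concentrations, max 100 uM). RNA was isolated and SULT2A1 expression measured by qRT-PCR; gain or loss of signal fitted relative to DMSO.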

Read-out in assay [12]: Transforming Growth Factor (TGFB1), TGFB1 (gene 7040)
In words: LTEA_HepaRG_TGFB1: Life Technologies and Expression Analysis (LTEA) Assay for Transforming Growth Factor (TGFB1) Transporter using HepaRG (AID 2283533). The method, boiled down:
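Expression change of TGFB1 in human HepaRG cells is measured after a 48 h chemical exposure, up to 100 uM in 0.5% DMSO vehicle. Curves are fitted in both directions relative to the DMSO baseline.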

Read-out in a further assay: TIMP1, TIMP1 (gene 7076)
In words: LTEA_HepaRG_TIMP1: Life Technologies and Expression Analysis (LTEA) Assay for TIMP1 using HepaRG (AID 2283534).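 Note: TaqMan qRT-PCR signal normalized to ACTB GAPDH and POLR2A housekeeping genes.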 The method, boiled down: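 We dosed human liver HepaRG cultures for 48 hours with up to 100 uM test chemical and measured TIMP1 expression by qRT-PCR. Activity in either direction is fitted relative to the 0.5% DMSO vehicle.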

Read-out in assay [13]: Tumor necrosis factor receptor 1 (TNFRSF1A), TNFRSF1A (gene 7132)
In words: LTEA_HepaRG_TNFRSF1A: Life Technologies and Expression Analysis (LTEA) Assay for Tumor necrosis factor receptor 1 (TNFRSF1A) using HepaRG (AID 2283535). The gist of the method:
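Expression of TNFRSF1A in human HepaRG liver cells was measured by qRT-PCR 48 h after chemical dosing (maximum 100 uM). Bidirectional curve fitting used 0.5% DMSO as baseline.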

Read-out in assay [14]: Thyroid Hormone Responsive (THRSP), THRSP (gene 7069)
In words: LTEA_HepaRG_THRSP: Life Technologies and Expression Analysis (LTEA) Assay for Thyroid Hormone Responsive (THRSP) using HepaRG (AID 2283536). The gist of the method:
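Differentiated HepaRG cells treated 48 h in serum-free induction medium with 8 half-log concentrations up to 100 uM (0.5% DMSO), duplicates. THRSP mRNA by TaqMan qRT-PCR normalised to ACTB, GAPDH, POLR2A; bidirectional fit versus DMSO.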

Read-out in assay [15]: Cellular tumor antigen p53 (Homo sapiens) (UniProt P04637)
In words: LTEA_HepaRG_TP53: Life Technologies and Expression Analysis (LTEA) Assay for Tumor Protein P53 (TP53) using HepaRG (AID 2283537). The gist of the method: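 Gain or loss of TP53 mRNA signal is scored relative to 0.5% DMSO after 48 h chemical treatment of HepaRG liver cells, tested in duplicate at eight half-log concentrations up to 100 uM.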

Read-out in assay [16]: UDP glucuronosyltransferase (UGT1A1), UGT1A1 (gene 54658)
The experiment in a line: LTEA_HepaRG_UGT1A1: Life Technologies and Expression Analysis (LTEA) Assay for UDP glucuronosyltransferase (UGT1A1) using HepaRG (AID 2283538). The gist of the method: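 Human liver HepaRG cultures receive test chemical for 48 h, up to 100 uM in 0.5% DMSO, with phenobarbital induction controls. UGT1A1 mRNA is measured by qRT-PCR and normalized to ACTB, GAPDH and POLR2A.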

Read-out in assay [17]: UDP glucuronosyltransferase (UGT1A6), UGT1A6 (gene 54578)
The experiment in a line: LTEA_HepaRG_UGT1A6: Life Technologies and Expression Analysis (LTEA) Assay for UDP glucuronosyltransferase (UGT1A6) using HepaRG (AID 2283539). The method, boiled down: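 Endpoint is UGT1A6 transcript induction or loss in a human liver cell line, quantified by TaqMan qRT-PCR 48 h after dosing. Concentrations ran from 100 uM downward in half-log steps in 0.5% DMSO; activity was fitted in both directions versus vehicle.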

Read-out in assay [18]: X-box binding protein 1 (XBP1), XBP1 (gene 7494)
The experiment in a line: LTEA_HepaRG_XBP1: Life Technologies and Expression Analysis (LTEA) Assay for X-box binding protein 1 (XBP1) using HepaRG (AID 2283540). The gist of the method: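 Human HepaRG monolayers receive test chemical for 48 h across an eight-point half-log series starting at 100 uM. XBP1 mRNA gain or loss is scored against DMSO by qRT-PCR.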

Read-out in assay [19]: Transforming Growth Factor (TGFA), TGFA (gene 7039)
The experiment in a line: LTEA_HepaRG_TGFA: Life Technologies and Expression Analysis (LTEA) Assay for Transforming Growth Factor (TGFA) using HepaRG (AID 2283532). The gist of the method:
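Differentiated HepaRG cells exposed 48 hours in serum-free induction medium, 0.5% DMSO vehicle, 8-point half-log series from 100 uM, in duplicate. TGFA mRNA by TaqMan qRT-PCR, normalised to ACTB, GAPDH, POLR2A; bidirectional fit versus DMSO.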

Sequence of Signal transducer and activator of transcription 3 (Homo sapiens) (P40763 whole entry, looked up): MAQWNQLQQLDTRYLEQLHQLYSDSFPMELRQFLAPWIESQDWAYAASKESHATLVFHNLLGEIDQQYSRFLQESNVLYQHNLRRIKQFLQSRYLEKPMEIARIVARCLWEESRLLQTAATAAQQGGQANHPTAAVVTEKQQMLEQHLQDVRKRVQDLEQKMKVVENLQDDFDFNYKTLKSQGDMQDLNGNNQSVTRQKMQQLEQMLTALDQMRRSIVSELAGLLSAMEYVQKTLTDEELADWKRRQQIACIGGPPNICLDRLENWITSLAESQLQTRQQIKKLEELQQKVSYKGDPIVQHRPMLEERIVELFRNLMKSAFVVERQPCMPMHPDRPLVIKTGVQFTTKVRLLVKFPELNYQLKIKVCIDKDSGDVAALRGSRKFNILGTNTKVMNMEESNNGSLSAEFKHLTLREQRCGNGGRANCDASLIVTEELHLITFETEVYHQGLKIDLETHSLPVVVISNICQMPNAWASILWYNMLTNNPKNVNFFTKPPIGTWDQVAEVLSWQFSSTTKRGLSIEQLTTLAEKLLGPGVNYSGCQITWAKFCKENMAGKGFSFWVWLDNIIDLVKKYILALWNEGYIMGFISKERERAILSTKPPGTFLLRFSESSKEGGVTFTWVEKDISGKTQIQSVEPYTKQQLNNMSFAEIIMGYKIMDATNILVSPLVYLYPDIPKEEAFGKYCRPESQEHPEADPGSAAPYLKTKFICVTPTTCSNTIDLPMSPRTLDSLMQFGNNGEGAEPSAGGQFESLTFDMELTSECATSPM
Sequence of Nuclear factor NF-kappa-B p105 subunit (Homo sapiens) (P19838 whole entry, looked up): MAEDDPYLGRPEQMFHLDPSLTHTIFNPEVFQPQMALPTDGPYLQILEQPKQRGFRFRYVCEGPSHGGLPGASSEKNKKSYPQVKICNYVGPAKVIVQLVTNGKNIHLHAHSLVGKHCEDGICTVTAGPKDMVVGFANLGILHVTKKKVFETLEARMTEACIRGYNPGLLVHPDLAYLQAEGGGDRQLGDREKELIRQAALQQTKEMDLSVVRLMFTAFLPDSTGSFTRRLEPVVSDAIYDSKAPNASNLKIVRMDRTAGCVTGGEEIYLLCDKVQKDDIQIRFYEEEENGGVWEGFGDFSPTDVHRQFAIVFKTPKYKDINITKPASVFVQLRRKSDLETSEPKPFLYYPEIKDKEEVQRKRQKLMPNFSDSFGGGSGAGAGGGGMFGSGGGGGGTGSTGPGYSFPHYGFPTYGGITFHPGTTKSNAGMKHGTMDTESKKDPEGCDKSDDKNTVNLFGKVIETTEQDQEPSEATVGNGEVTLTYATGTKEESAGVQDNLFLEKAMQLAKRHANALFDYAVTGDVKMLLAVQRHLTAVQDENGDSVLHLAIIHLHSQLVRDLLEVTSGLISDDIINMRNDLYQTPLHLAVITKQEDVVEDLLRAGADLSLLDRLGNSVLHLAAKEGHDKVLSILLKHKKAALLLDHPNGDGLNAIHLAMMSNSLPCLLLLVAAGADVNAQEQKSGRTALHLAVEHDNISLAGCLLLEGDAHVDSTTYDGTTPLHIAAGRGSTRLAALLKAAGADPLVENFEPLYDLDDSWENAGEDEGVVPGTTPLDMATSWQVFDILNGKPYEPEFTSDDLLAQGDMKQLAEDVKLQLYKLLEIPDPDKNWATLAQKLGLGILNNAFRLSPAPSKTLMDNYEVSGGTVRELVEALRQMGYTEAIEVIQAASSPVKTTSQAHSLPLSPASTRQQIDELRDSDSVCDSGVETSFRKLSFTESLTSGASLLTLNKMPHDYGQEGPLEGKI
Sequence of Nuclear factor erythroid 2-related factor 2 (Homo sapiens) (Q16236 whole entry, looked up): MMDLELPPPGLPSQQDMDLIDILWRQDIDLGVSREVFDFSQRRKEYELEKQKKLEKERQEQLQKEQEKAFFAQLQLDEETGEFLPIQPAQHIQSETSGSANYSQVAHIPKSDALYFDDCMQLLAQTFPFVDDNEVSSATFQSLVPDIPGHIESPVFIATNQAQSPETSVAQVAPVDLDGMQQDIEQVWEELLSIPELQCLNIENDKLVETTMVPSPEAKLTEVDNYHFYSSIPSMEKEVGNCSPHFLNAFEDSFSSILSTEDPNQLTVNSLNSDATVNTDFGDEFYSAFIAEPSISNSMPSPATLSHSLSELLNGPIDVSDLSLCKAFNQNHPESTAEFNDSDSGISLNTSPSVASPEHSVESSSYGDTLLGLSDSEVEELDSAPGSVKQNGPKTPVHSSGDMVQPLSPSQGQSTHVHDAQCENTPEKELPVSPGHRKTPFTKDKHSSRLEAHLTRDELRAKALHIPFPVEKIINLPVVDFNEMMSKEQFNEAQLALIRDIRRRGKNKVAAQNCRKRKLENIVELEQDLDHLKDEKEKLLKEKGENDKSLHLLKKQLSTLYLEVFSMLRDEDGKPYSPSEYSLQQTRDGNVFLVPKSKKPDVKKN
Sequence of Cellular tumor antigen p53 (Homo sapiens) (P04637 whole entry, looked up): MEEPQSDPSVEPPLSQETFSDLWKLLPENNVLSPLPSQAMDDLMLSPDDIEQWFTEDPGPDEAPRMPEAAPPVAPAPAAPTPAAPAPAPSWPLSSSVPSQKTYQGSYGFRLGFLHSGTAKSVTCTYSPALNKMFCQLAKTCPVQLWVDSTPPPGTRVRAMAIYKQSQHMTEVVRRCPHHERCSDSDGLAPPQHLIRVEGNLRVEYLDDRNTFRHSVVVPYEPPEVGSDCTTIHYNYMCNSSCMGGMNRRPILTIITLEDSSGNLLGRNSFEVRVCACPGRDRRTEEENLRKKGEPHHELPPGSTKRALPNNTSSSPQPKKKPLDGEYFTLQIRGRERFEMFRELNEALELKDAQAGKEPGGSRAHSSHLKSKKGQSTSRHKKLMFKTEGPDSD

Consider `CCOC(=O)CC(O)(CC(=O)OCC)C(=O)OCC`, for which the compound was classed as inactive in assay [1], in assay [2], in [3], in assay [4], in assay [5] and in assay [6]. The result in [7], in [8], in assay [9], in assay [10], in [11] and in assay [12] was inactive. The outcome in the assay with TIMP1, TIMP1 (gene 7076) is “inactive”; in assay [13], “inactive”; in assay [14] it was “inactive”; in assay [15], “inactive”; in [16] it was “inactive”; in [17] it was “inactive”. The compound was classed as inactive in assay [18].
Take `CCCCCCCCOC(=O)CCCCCCCCC(=O)OCCCCCCCC`: the call in assay [1], in [2], in assay [3], in assay [4], in assay [5] and in assay [6] was inactive. Further, the outcome in assay [7], in assay [8], in assay [9], in assay [10], in [11] and in assay [19] was inactive. The outcome was “inactive” in assay [12]; “inactive” with TIMP1, TIMP1 (gene 7076); “inactive” in assay [13]; “inactive” in assay [14]; “inactive” in assay [16]; “inactive” in assay [17]. Moreover, in [18], the result was inactive.
`CC(=O)NC1(c2cccc(F)c2)CCN(CC[C@@]2(c3ccc(Cl)c(Cl)c3)CN(c3ccccc3)C(=O)CO2)CC1`: the AC50 in [1] is 61.6 µM (active); in assay [3] it was 65.3 µM (active); in assay [4], 77.2 µM (active); in [7] it was 76.3 µM (active); in [10] it was 79.7 µM (active); in [14] it was 20.5 µM (active). Besides, the AC50 in assay [16] is 41.5 µM (active). In addition, the compound was called inactive in assay [5], in assay [6], in assay [8], in assay [9], in assay [11] and in [19]. In addition, the outcome was “inactive” in assay [12]; “inactive” with TIMP1, TIMP1 (gene 7076); “inactive” in [13]; “inactive” in assay [17]; “inactive” in assay [18].

As a reminder, the AC50 is the midpoint of the concentration-response curve, whichever way the signal moves.
